Inconclusive results are not listed. Active and inactive are the calls of the source. Calls come from the whole dose curve; as a rule, active = well fitted cell-killing curve with a large enough effect; inconclusive = small, poorly fitted or top-dose-only effect, or effect the other way; inactive = flat fitted curve, though single readings scatter. *1 amine or outer side, *2 acyl side, *3 side chain or, on linkers, in order; H or OH if unused. Where a SMILES comes first, the peptide text is derived from it. [ ]: non-standard residue; d: D form. The star is where a group is joined. ξ: configuration not given here. X9 = CCC(C)(N*)C(=O)C1CC[C@@H](C(=O)N[C@@H](Cc2ccccc2)C(=O)NCC(=O)O)N1; X8 = O=C([C@@H]1CC(O)CN1[*:1])[*:2]; aIle = CC[C@@H](C)[C@H](N)C(=O)O; Thr(3ξ) = CC(O)[C@H](N)C(=O)O; ξIva = CCC(C)(N)C(=O)O; Aib = CC(C)(N)C(=O)O
Legend:
Assay in all cases: Primary qHTS to identify gynecologic anti-cancer compounds using libraries of approved drugs and bioactive compounds (AID 1345084); note: nearly all actives have a fitted effect of over 55% in size
Details in all cases: Gynecologic cancer cell panel viability, ATPlite luminescence, 48 h; series mostly up to 57.5 µM
OV90 = system: OV90
In short: (§1)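 ATP-based viability (ATPlite), 1,000 cells/well, 16 h pre-incubation, 48 h compound at 37 C, 5% CO2, 15 min RT before read.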

PA-1 = system: PA-1
In short: as §1

SKOV3 = system: SKOV3
In short: as §1

Tov-21-G = system: Tov-21-G
In short: as §1

Tov112D = system: Tov112D
In short: as §1
% is set by controls: 0 for no effect and ±100 for the full control effect.

CC1(C)CC2C3=CCC4[C@@]5(C)CC[C@H](OC6OCC(O)C(OC7OC(CO)C(O)C(O)C7O)C6O)C(C)(C)C5CC[C@@]4(C)[C@]3(C)C[C@H](O)[C@@]2(CO)[C@H](OC(=O)c2ccccc2)C1 (stereo not given in full)
inactive: activity change, negative = cytotoxicity (OV90) 18.5% [at 11.6 µM] | activity change, negative = cytotoxicity (PA-1) 10.1% [at 11.6 µM] | activity change, negative = cytotoxicity (SKOV3) 0% [at 11.6 µM] | activity change, negative = cytotoxicity (Tov-21-G) 6.98% [at 11.6 µM] | activity change, negative = cytotoxicity (Tov112D) -1.17% [at 11.6 µM]

CC1(C)CC2C(O)C3=C(CC(C)(O)C2C1)C(=O)OC3 (stereo not given)
inactive: Potency (OV90) | Potency (PA-1) | Potency (SKOV3) | Potency (Tov-21-G) | Potency (Tov112D)

CC[C@@H](C)[C@H](NC(=O)C(C)(C)NC(=O)[C@H](CCC(N)=O)NC(=O)C(C)(CC)NC(=O)[C@H](Cc1c[nH]c2ccccc12)NC(C)=O)C(=O)N[C@H](C(=O)NC(C)(C)C(=O)N[C@@H](CC(C)C)C(=O)NC(C)(C)C(=O)N1CCC[C@H]1C(=O)N[C@@H](CCC(N)=O)C(=O)NC(C)(C)C(=O)N1CC(O)C[C@H]1C(=O)NC(C)(CC)C(=O)C1CC[C@@H](C(=O)N[C@@H](Cc2ccccc2)C(=O)NCC(=O)O)N1)C(C)O (stereo not given in full) (Ac-W[ξIva]Q[Aib][aIle][Thr(3ξ)][Aib]L[Aib]PQ[Aib][X8]-X9)
inactive: activity change, negative = cytotoxicity (OV90) -20.1% [at 6.55 µM] | activity change, negative = cytotoxicity (PA-1) -32% [at 6.55 µM] | activity change, negative = cytotoxicity (SKOV3) -9.13% [at 6.55 µM] | activity change, negative = cytotoxicity (Tov-21-G) -16.8% [at 6.55 µM] | activity change, negative = cytotoxicity (Tov112D) -24.7% [at 6.55 µM]

CC(C)N(CCCNC(=O)Nc1ccc(C(C)(C)C)cc1)C[C@H]1O[C@@H](n2ccc3c(N)ncnc32)[C@H](O)[C@@H]1O
inactive: Potency (OV90) | Potency (PA-1) | Potency (SKOV3) | Potency (Tov-21-G) | Potency (Tov112D)

C=CC(C)(O)CC/C=C(\C)C1CC=C(C)C(=O)O1 (stereo not given)
inactive: Potency (OV90) | Potency (PA-1) | Potency (SKOV3) | Potency (Tov-21-G) | Potency (Tov112D)

CC12CC(c3ccoc3)OC(=O)C1CCC1(C)C2CCC(O)C1(C)O (stereo not given)
inactive: Potency (OV90) | Potency (PA-1) | Potency (SKOV3) | Potency (Tov-21-G) | Potency (Tov112D)

COCc1c(O)c(C(=O)O)c(C)c2c1OC(=O)c1c(C)cc(O)c(CO)c1O2
inactive: Potency (OV90) | Potency (PA-1) | Potency (SKOV3) | Potency (Tov-21-G) | Potency (Tov112D)

COc1ccnc(CCc2nc3ncccc3[nH]2)c1
inactive: Potency (OV90) | Potency (PA-1) | Potency (SKOV3) | Potency (Tov-21-G) | Potency (Tov112D)

COc1cc(C(O)C2COC(c3ccc(OC4OC(CO)C(O)C(O)C4O)c(OC)c3)C2CO)ccc1O (stereo not given)
inactive: Potency (OV90) | Potency (PA-1) | Potency (SKOV3) | Potency (Tov-21-G) | Potency (Tov112D)

C=C1CCC2C(C)(C(=O)O)CCCC2(C)C1CC/C(C)=C\CO (stereo not given)
inactive: Potency (OV90) | Potency (PA-1) | Potency (SKOV3) | Potency (Tov-21-G) | Potency (Tov112D)

CC(C)=CCC[C@@](C)(O)[C@H]1CC[C@]2(C)[C@@H]1[C@H](O)CC1[C@@]3(C)CC[C@H](O[C@@H]4O[C@H](CO)[C@@H](O)[C@H](O)[C@H]4O[C@@H]4O[C@H](CO)[C@@H](O)[C@H](O)[C@H]4O)C(C)(C)[C@@H]3CC[C@]12C (stereo not given in full)
inactive: Potency (OV90) | Potency (PA-1) | Potency (SKOV3) | Potency (Tov-21-G) | Potency (Tov112D)

C=C(C)[C@@H]1CC[C@]2(C(=O)O)CC[C@]3(C)C(CCC4[C@]5(C)C(CC[C@]43C)C(C)(C)[C@@H](O)[C@@H]5C(=O)O)C12 (stereo not given in full)
inactive: Potency (OV90) | Potency (PA-1) | Potency (SKOV3) | Potency (Tov-21-G) | Potency (Tov112D)

COc1c(O)cc2c(c1O)C(=O)O[C@H](C)[C@H]2O
inactive: Potency (OV90) | Potency (PA-1) | Potency (SKOV3) | Potency (Tov-21-G) | Potency (Tov112D)

C=C(C(=O)O)[C@@H]1CC[C@@]2(C)CC[C@@H](O)C(=C)C2C1 (stereo not given in full)
inactive: Potency (OV90) | Potency (PA-1) | Potency (SKOV3) | Potency (Tov-21-G) | Potency (Tov112D)

C/C1=C\CC(C)(C)/C=C/C/C(C(=O)O)=C/CC1
inactive: Potency (OV90) | Potency (PA-1) | Potency (SKOV3) | Potency (Tov-21-G) | Potency (Tov112D)

CC(=O)O[C@H]1C[C@@H](O)C(C)(C)C2C[C@@H](OC(C)=O)[C@]3(C)C(CC[C@@]4(C)[C@H](c5ccoc5)OC(=O)[C@H]5O[C@]543)[C@]21C (stereo not given in full)
inactive: Potency (OV90) | Potency (PA-1) | Potency (SKOV3) | Potency (Tov-21-G) | Potency (Tov112D)

NC(Cc1c[nH]c2ccc(O)cc12)C(=O)O (stereo not given)
inactive: Potency (OV90) | Potency (PA-1) | Potency (SKOV3) | Potency (Tov-21-G) | Potency (Tov112D)

C/C=C1/[C@H](O[C@@H]2O[C@H](CO)[C@@H](O)[C@H](O)[C@H]2O)OC=C(C(=O)OC)[C@H]1CC(=O)OCCc1ccc(OC(=O)C[C@@H]2C(C(=O)OC)=CO[C@@H](O[C@@H]3O[C@H](CO)[C@@H](O)[C@H](O)[C@H]3O)/C2=C/C)cc1
inactive: activity change, negative = cytotoxicity (OV90) 7.47% [at 11.6 µM] | activity change, negative = cytotoxicity (PA-1) 1.32% [at 11.6 µM] | activity change, negative = cytotoxicity (SKOV3) 0% [at 11.6 µM] | activity change, negative = cytotoxicity (Tov-21-G) 4.28% [at 11.6 µM] | activity change, negative = cytotoxicity (Tov112D) 11.9% [at 11.6 µM]

COc1ccc(Oc2c(Cl)cnn(C3c4ccccc4-c4ccccc43)c2=O)cc1
inactive: Potency (OV90) | Potency (PA-1) | Potency (SKOV3) | Potency (Tov-21-G) | Potency (Tov112D)

Cc1cc(-c2nncc3c(C(C)(C)C)c(OCc4ncnn4C)nn23)no1
inactive: Potency (OV90) | Potency (PA-1) | Potency (SKOV3) | Potency (Tov-21-G) | Potency (Tov112D)
